In ChEMBL document CHEMBL4513149, “CO-ADD screening of MMV (CH) - MMV compounds” (2021):
Potency and affinity values are given separately.

Experiments:
Klebsiella pneumoniae = settings: Concentration 20 uM; ASSAY_TEST Inhibition of Bacterial Growth; detection method Absorption (OD600); MEDIA CAMHB; plate type 384well; NBS; CORNING #3640; time 18 hr
Candida albicans = settings: 20 µM
Cryptococcus neoformans = settings: Concentration 20 uM; ASSAY_TEST Inhibition of Fungal Growth; detection method Resazurin; Absorption (OD600-OD570); plate type 384well; NBS; CORNING #3640

Structure (SMILES)	Inhibition (Klebsiella pneumoniae)	Inhibition (Candida albicans)	Inhibition (Cryptococcus neoformans)
Cc1ccc2oc(-c3cc(NC(=O)Cc4ccccc4)ccc3Cl)nc2c1	6.29%	14.6%	-8.89%
Nc1ncnc2c1c(Cc1cccc3ccccc13)nn2CC1CCNCC1	-3.02%	2.11%	-1.33%
Cc1nn2c(O)c3c(nc2c1-c1ccc(F)cc1)CCCC3	11.6%	3.69%	-6.74%
CC(C)(C)OC(=O)N1CCC(Cn2nc(-c3cnc4ccccc4c3)c3c(N)ncnc32)CC1	15.77%	2.29%	-9.75%
Nc1ncc(-c2ccc(C(F)(F)F)nc2)cc1-c1ccc(C(F)(F)F)nc1	-7.95%	5.26%	-5.78%
CNC(=O)c1nn(C)c2c1C(C)(C)Cc1cnc(Nc3ccc(N4CCN(C)CC4)cc3)nc1-2 [MILCICLIB]	-10.97%	4.83%	-4.76%
CNc1cc(C)nc(C2CN(C(=O)c3n[nH]c4ccccc34)CCO2)c1 (configuration not stated)	20.78%	2.95%	-9.16%
CCc1ccc(C(NCc2nc(N)nc(N(C)C)n2)C(C)C)cc1 (configuration not stated)	-6.55%	5.01%	-4.27%
COc1ccccc1CNC(=O)c1cc(C2CC2)nc2c1cnn2C(C)C	8.65%	6.8%	-9.25%
